# Test results as given in PubChem BioAssay (NCATS).
# Inconclusive results are not listed. Calls of active or inactive are those of the source. The call rests on the fitted dose curve; in most records, active means well fitted cell-killing curve with a large enough effect; inconclusive means small, poorly fitted or top-dose-only effect; inactive means no such curve, though single readings can be large or run the other way.
# Experiment: qHTS of pediatric cancer cell lines to identify multiple opportunities for drug repurposing: Primary screen for SK-N-MC cells (AID 1347093)
# Settings: SK-N-MC viability, CellTiter-Glo luminescence, 48 h; series mostly up to 46 µM; activity change, negative = cytotoxic: at the top concentration
# Text: Drug repurposing or repositioning has been offered as a strategy for drug development in oncology programs. This approach has special potential for childhood cancers and other rare or orphan diseases, where the expected return on new drug development has been a disincentive to pharmaceuticals.
# In this project we exploit the poly-pharmacology of drugs to discover new indications via phenotypic screening of a panel of 19 well-characterized cell lines derived from solid tumors seen in children and adolescents. The goal is to identify approved drugs with previously unrecognized anticancer properties that has the potential to reveal new mechanisms and biological processes involved in carcinogenesis or drug resistance. We employed a titration-based paradigm (quantitative high-throughput screening or qHTS), where all compounds were tested at multiple concentrations for their effect on cell viability. Concentration-response curves (CRCs) were derived directly from the primary screen, and both potency and efficacy values were used to identify compounds with robust bioactivity profiles. We screened the NIH Chemical Genomics Center (NCGC) Pharmaceutical Collection (NPC) and Mechanism Interrogation Plate (MIPE) small molecule collections of approved and investigational compounds against these cell lines; and measured metabolically active cells after 48 hours of compound treatment as a proxy for cell viability.
# Assay Submitter: Nathalia J. Martinez, National Center for Advancing Translational Sciences, National Institutes of Health, Rockville, MD, USA; email: natalia.martinez@nih.gov
# [1] Shen, M et al. Quantitative high-throughput phenotypic screening of pediatric cancer cell lines identifies multiple opportunities for drug repurposing. Oncotarget 2017 Dec 19;9(4):4758-4772. PMID 29435139.
# The cells were obtained from University of North Carolina (UNC), Pediatric Preclinical Testing Program (PPT), and Coriell Institute (CI).
# qHTS cell viability assay:
# Cells were assayed in growth media at a density of 500-1,000 cells/well. Five microliters of cells were dispensed into 1,536-well, white, solid-bottom, TC-treated plates (Greiner Bio One) using a multidrop dispenser and incubated at 37 degrees C, 5% CO2, under a humidified atmosphere for 5 hours. Twenty-three nanoliters of compounds and controls (neutral control DMSO or positive control bortezomib at final concentration of 2.3 µM) were subsequently transferred by Kalypsys pintool. For primary screens, the MIPE collection was tested at 11-point dilutions (final concentrations range from 0.78 nM to 46 µM) and the NPC collection at 8-point dilutions (final concentrations range from 0.59nM to 46 µM). Compounds tested in follow-up screens were assayed at 11-point dilutions. Cells were incubated for 48 hours, followed by addition of 3 uL of CellTiter-Glo (Promega). After a 15 min incubation at room temperature, samples were analyzed for luminescence intensity using a ViewLux High-throughput CCD imager equipped with clear filters.
# Potency means the concentration at half of the fitted maximal effect.
Structure (SMILES),"activity change, negative = cytotoxic",Potency
CCCNC(=O)Nc1ccc(Oc2ncnc3cc(OC)c(OC)cc23)cc1Cl,0.802% (inactive),
CC(C)(C)c1cc(NC(=O)Nc2ccc(-c3cn4c(n3)sc3cc(OCCN5CCOCC5)ccc34)cc2)no1,,743 nM (active)
CN(C)Cc1c(C(=O)NCCOc2ccc(C(=O)NO)cc2)oc2ccccc12,,743 nM (active)
O=C(Cc1ccc(-c2ccc(OCCN3CCOCC3)cc2)cn1)NCc1ccccc1,,26.4 nM (active)
CC(C)[C@H](C(=O)Nc1ccc(C(=O)NO)cc1)c1ccccc1,,469 nM (active)
Cc1cn2cc(C(=O)N(C)CCO)cc(N[C@@H]3CCOc4cccc(C)c43)c2n1,-19.3% (inactive),
CCN(CC)CCNC(=O)c1ccc2nc(-c3ccccc3)c(-c3ccc(CN4CCC(n5c(=O)[nH]c6ccccc65)CC4)cc3)nc2c1,,2640 nM (active)
CCC1=C[C@@H]2CN(C1)Cc1c([nH]c3ccccc13)[C@@](C(=O)OC)(c1cc3c(cc1OC)N(C)[C@@H]1[C@@](O)(C(=O)OC)[C@H](OC(C)=O)[C@]4(CC)C=CCN5CC[C@]31[C@@H]54)C2,,8.3 nM (active)
COc1cccc2nc(-c3cccs3)nc(NN3C(=O)C=C(C)C3=O)c12,,14.8 nM (active)
CCOc1ccccc1OCCNC(C)Cc1ccc(OC)c(S(N)(=O)=O)c1 (stereo not given),-21.4% (inactive),
Cn1cc(-c2[nH]c3cc(NC(=O)[C@H](N)C4CCCCC4)cc4c3c2C=NNC4=O)cn1,,296 nM (active)
Cc1nc2ccc(CN(C)c3ccc(C(=O)N[C@@H](CCC(=O)O)C(=O)O)s3)cc2c(=O)[nH]1,,10.5 nM (active)
O=C(O)CO.[NH2-].[NH2-].[Pt+2],-7.35% (inactive),
CCNC(=O)Nc1ccc2ncc(Nc3ccc(C)cc3)nc2n1,,5.3 nM (active)
O=c1[nH]c(=O)n(C2CCCO2)cc1F (stereo not given),-10.4% [at 92.7 µM] (inactive),
NCC(=O)Nc1ccc(-n2nc(C(F)(F)F)cc2-c2ccc3c(ccc4ccccc43)c2)cc1,,37.2 nM (active)
COc1ccc2c(OCc3nnc4ccc(-c5ccccc5)nn34)ccnc2c1,-23.5% (inactive),
CCN1CCN(CC(=O)Nc2ccc(-c3cccc4c(=O)cc(N5CCOCC5)oc34)c3sc4ccccc4c23)CC1,,590 nM (active)
Nc1ncnc2c1c(-c1cccc(OCc3ccccc3)c1)cn2C1CC(CN2CCCC2)C1 (stereo not given),,662 nM (active)
COc1cc(OC2CCN(C)CC2)ccc1Nc1ncc2c(n1)n(C1CCCC1)c(=O)n2C,,3320 nM (active)

Structure (SMILES),"activity change, negative = cytotoxic",Potency
CCCCCN(CCC12CC3CC(CC(C3)C1)C2)C(=O)NCCCc1ccncc1,,16600 nM (active)
O=c1c2ccccc2nc2n1CCc1c-2[nH]c2ccccc12,-17.1% (inactive),
Cc1cc(N2CCOCC2)cc2[nH]c(-c3c(NC[C@@H](O)c4cccc(Cl)c4)cc[nH]c3=O)nc12,,11.8 nM (active)
Nc1nc(NCCNc2ncc(-n3ccnc3)c(-c3ccc(Cl)cc3Cl)n2)ccc1[N+](=O)[O-],,1660 nM (active)
CC(C)c1nn(-c2c(Cl)cccc2Cl)c2nc(Cc3ccc(OCCO)cc3)[nH]c(=O)c12,,41.8 nM (active)
CC(C)c1ccc(Cn2ccc3c4c(N)nc(NC5CC5)nc4ccc32)cc1,,743 nM (active)
CC1=C(CO)C(=O)O[C@@H]([C@@H](C)[C@H]2CC[C@H]3[C@@H]4C[C@H]5O[C@]56[C@@H](O)C=CC(=O)[C@]6(C)[C@@H]4CC[C@]23C)C1,,132 nM (active)
CC(C)(C)NC(=O)[C@H]1CN(Cc2cccnc2)CCN1C[C@@H](O)C[C@@H](Cc1ccccc1)C(=O)N[C@H]1c2ccccc2C[C@H]1O,,118 nM (active)
CC[C@H]1CN2CCc3cc(OC)c(OC)cc3[C@H]2C[C@@H]1C[C@@H]1NCCc2cc(OC)c(OC)cc21,,296 nM (active)
Cc1cn(-c2cc(NC(=O)c3ccc(C)c(Nc4nccc(-c5cccnc5)n4)c3)cc(C(F)(F)F)c2)cn1,27.7% (inactive),
CN[C@H]1CCc2cc(OC)c(OC)c(OC)c2-c2ccc(OC)c(=O)cc21,,2.6 nM (active)
C=CC(=O)N1CCC[C@@H](n2nc(-c3ccc(Oc4ccccc4)cc3)c3c(N)ncnc32)C1,,372 nM (active)
CN1CCN(Cc2ccc(NC(=O)Nc3ccc(Oc4cc(NC(=O)C5CC5)ncn4)cc3)cc2C(F)(F)F)CC1,,332 nM (active)
CN(C)CCCN=c1c2ccccc2n(C)c2[nH]c(=O)n(C)c(=O)c12,,2960 nM (active)
COc1ccc(-c2cc3c(C)nc(N)nc3n(C3CCC(OCCO)CC3)c2=O)cn1 (stereo not given),,5.3 nM (active)
CNC(=O)c1ccc(N2C(=S)N(c3cnc(C#N)c(C(F)(F)F)c3)C(=O)C23CCC3)cc1F,,1050 nM (active)
Nc1ccn([C@@H]2O[C@H](CO)[C@H](O)C2(F)F)c(=O)n1,,1320 nM (active)
CC(C)C[C@H](NC(=O)CNC(=O)c1cc(Cl)ccc1Cl)B(O)O,,148 nM (active)
CC[C@@H]1C(=O)N(C)c2cnc(Nc3ccc(C(=O)NC4CCN(C)CC4)cc3OC)nc2N1C1CCCC1,,59 nM (active)
CCn1nnc2c(N3CCOCC3)nc(-c3ccc(NC(=O)Nc4ccc(C(=O)N5CCN(C)CC5)cc4)cc3)nc21,,5.9 nM (active)
